Measured values from PubChem BioAssay (NCATS).
Results filed as inconclusive are left out. Where a call stands in place of a potency, no number is given. Unmarked numbers belong to inactive results. Activity calls are given as the source filed them. The call rests on the fitted dose curve; in most records, active means well fitted inhibition curve with a large enough effect; inconclusive means small, poorly fitted or top-dose-only effect; inactive means flat fitted curve, though single readings scatter.

Experiments:
[1] = qHTS profiling for inhibitors of Plasmodium falciparum proliferation (AID 504749); further: nearly all actives have a fitted effect of over 60% in size; conditions: P. falciparum in erythrocytes, SYBR Green DNA, 72 h
In short: (§1)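 Three-day growth assay of blood-stage parasites in erythrocytes (0.3% parasitemia, 2.5% hematocrit) at 37 C, 5% CO2, quantified by SYBR Green DNA staining after overnight detergent lysis.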

[2] = tested on: 3D7; assay: as above; conditions: P. falciparum in erythrocytes, SYBR Green DNA, 72 h; series mostly up to 28.7 µM
In short: as §1

[3] = tested on: 7G8; assay: as above; conditions: P. falciparum in erythrocytes, SYBR Green DNA, 72 h; series mostly up to 28.7 µM
In short: as §1

[4] = tested on: AA1029; assay: as above; conditions: P. falciparum in erythrocytes, SYBR Green DNA, 72 h; series mostly up to 28.7 µM
In short: as §1

[5] = tested on: AS120; assay: as above; conditions: P. falciparum in erythrocytes, SYBR Green DNA, 72 h; series mostly up to 28.7 µM
In short: as §1

[6] = tested on: ATS95; assay: as above; conditions: P. falciparum in erythrocytes, SYBR Green DNA, 72 h; series mostly up to 28.7 µM
In short: as §1

[7] = tested on: C2A; assay: as above; conditions: P. falciparum in erythrocytes, SYBR Green DNA, 72 h; series mostly up to 28.7 µM
In short: as §1

[8] = tested on: CP185; assay: as above; conditions: P. falciparum in erythrocytes, SYBR Green DNA, 72 h; series mostly up to 28.7 µM
In short: as §1

[9] = tested on: CP191; assay: as above; conditions: P. falciparum in erythrocytes, SYBR Green DNA, 72 h; series mostly up to 28.7 µM
In short: as §1

[10] = tested on: CP192; assay: as above; conditions: P. falciparum in erythrocytes, SYBR Green DNA, 72 h; series mostly up to 28.7 µM
In short: as §1

[11] = tested on: ATS189; assay: as above; conditions: P. falciparum in erythrocytes, SYBR Green DNA, 72 h; series mostly up to 28.7 µM
In short: as §1

[12] = tested on: CP194; assay: as above; conditions: P. falciparum in erythrocytes, SYBR Green DNA, 72 h; series mostly up to 28.7 µM
In short: as §1

[13] = at 28.7 µM (top of the series), parasite line A
[14] = at 28.7 µM (top of the series), parasite line B
Potency means the concentration at half of the fitted maximal effect.

Compound	activity, negative = inhibition [1, 13] [%]	activity, negative = inhibition [1, 14] [%]	Potency [2]	Potency [3]	Potency [4]	Potency [5]	Potency [6]	Potency [7]	Potency [8]	Potency [9]	Potency [10]	Potency [11]	Potency [12]	Potency ([1]; parasite line A)	Potency ([1]; parasite line B)	activity, negative = inhibition ([1]; at 12.8 µM (top of the series), parasite line A) [%]	activity, negative = inhibition ([1]; at 12.8 µM (top of the series), parasite line B) [%]
CCOC(=O)C1=C(COCCN)NC(C)=C(C(=O)OC)C1c1ccccc1Cl (configuration not stated)	-0.523	-8.98	inactive	11.2 µM (active)	inactive	inactive	inactive	inactive	inactive	inactive	inactive	–	–	–	–	–	–
O=P(O)(O)CP(=O)(O)O	11.8	12.6	inactive	inactive	inactive	inactive	inactive	inactive	–	–	inactive	inactive	inactive	–	–	–	–
CCc1ncnc2cc(OC)c(OC)cc12	-5.32	10.1	inactive	inactive	inactive	inactive	inactive	inactive	inactive	inactive	inactive	inactive	inactive	–	–	–	–
COc1ccc(/C=C/C(=O)O)cc1	8.39	-2.19	inactive	inactive	inactive	inactive	–	inactive	inactive	inactive	inactive	inactive	inactive	–	–	–	–
CN(C)CCCSc1ccccc1NC(=O)/C=C/c1ccccc1	13.3	3.42	inactive	inactive	–	inactive	inactive	inactive	inactive	inactive	inactive	inactive	inactive	–	–	–	–
COc1cc(NCCCC(C)N)c2ncccc2c1 (configuration not stated)	–	–	2 µM (active)	0.224 µM (active)	12.6 µM (active)	3.16 µM (active)	11.2 µM (active)	10 µM (active)	11.2 µM (active)	5.01 µM (active)	–	11.2 µM (active)	7.57 µM (active)	2 µM (active)	0.891 µM (active)	–	–
CCCCCCCCCCCCCCCCCC(=O)OCC(C)O (configuration not stated)	4.03	-12.1	inactive	inactive	inactive	inactive	inactive	inactive	inactive	inactive	inactive	inactive	inactive	–	–	–	–
Cc1cccc(C)c1NC(=O)NC1=CCCN1C	5.4	1.38	inactive	inactive	inactive	–	inactive	inactive	inactive	inactive	inactive	inactive	inactive	–	–	–	–
CC(=O)[O][Al][O]C(C)=O	4.56	3.22	inactive	inactive	inactive	inactive	inactive	inactive	inactive	inactive	–	inactive	inactive	–	–	–	–
CC(C)C1=CC2=CC[C@@H]3[C@](C)(CCC[C@@]3(C)C(=O)O)[C@H]2CC1	-4.25	-11.9	inactive	–	inactive	inactive	inactive	inactive	inactive	inactive	–	inactive	–	–	–	–	–
CN1CCC(OC(=O)C(Oc2ccc(Cl)cc2)Oc2ccc(Cl)cc2)CC1	7.76	-8.26	inactive	inactive	inactive	inactive	inactive	inactive	inactive	inactive	inactive	inactive	inactive	–	–	–	–
CCN(CC)CCCC(C)Nc1cc(/C=C/c2ccccc2Cl)nc2cc(Cl)ccc12 (configuration not stated)	–	–	1.41 µM (active)	0.794 µM (active)	2.24 µM (active)	2 µM (active)	2.51 µM (active)	1.12 µM (active)	2.82 µM (active)	1.26 µM (active)	–	3.55 µM (active)	12 µM (active)	1.78 µM (active)	2 µM (active)	–	–
O=C(O[C@H]1CN2CCC1CC2)N1CCc2ccccc2[C@@H]1c1ccccc1	-23.3	-19.3	inactive	5.62 µM (active)	–	inactive	inactive	–	inactive	–	inactive	inactive	–	–	–	–	–
NC(=O)Oc1ccc(Cc2ccccc2)cc1	0.685	4.41	inactive	–	inactive	inactive	inactive	inactive	inactive	inactive	inactive	inactive	inactive	–	–	–	–
S=C1SCN(Cc2ccccc2)CN1Cc1ccccc1	-6.7	–	inactive	inactive	inactive	inactive	inactive	inactive	inactive	inactive	inactive	inactive	inactive	–	–	–	–
COc1ccccc1N1CCN(CCCC(=O)c2ccc(F)cc2)CC1	-16.2	9.5	inactive	–	inactive	inactive	inactive	inactive	inactive	–	inactive	inactive	inactive	–	–	–	–
C=CCCCCCCCCC(=O)OC	-4.4	10.1	inactive	–	inactive	inactive	inactive	inactive	inactive	inactive	inactive	inactive	inactive	–	–	–	–

Compound	activity, negative = inhibition [1, 13] [%]	activity, negative = inhibition [1, 14] [%]	Potency [2]	Potency [3]	Potency [4]	Potency [5]	Potency [6]	Potency [7]	Potency [8]	Potency [9]	Potency [10]	Potency [11]	Potency [12]	Potency ([1]; parasite line A)	Potency ([1]; parasite line B)	activity, negative = inhibition ([1]; at 12.8 µM (top of the series), parasite line A) [%]	activity, negative = inhibition ([1]; at 12.8 µM (top of the series), parasite line B) [%]
COc1ccc2c(=O)c(C)c(-c3ccccc3)oc2c1CN(C)C	-2.15	-7.38	inactive	–	–	inactive	–	inactive	inactive	inactive	inactive	inactive	inactive	–	–	–	–
CCCCCCCCCC(=O)NO	-20	-16.7	inactive	–	inactive	inactive	inactive	inactive	inactive	–	inactive	inactive	inactive	–	–	–	–
CCOc1cc(-c2nccc3cc(OC)c(OC)cc23)cc(OCC)c1OCC	–	–	–	11.2 µM (active)	–	–	–	inactive	–	11.2 µM (active)	–	–	–	8.91 µM (active)	11.2 µM (active)	–	–
CC(=O)[C@H]1CC[C@H]2[C@@H]3C=CC4=CC(=O)CC[C@@]4(C)[C@H]3CC[C@]12C	–	–	–	inactive	inactive	inactive	inactive	inactive	inactive	inactive	inactive	inactive	inactive	–	–	0.59	-8.1
NC(=O)[C@@H]1CCCN1C(=O)[C@H](Cc1cnc[nH]1)NC(=O)[C@@H]1CCC(=O)N1	0.117	4.94	inactive	–	inactive	inactive	inactive	inactive	inactive	inactive	inactive	inactive	inactive	–	–	–	–
CS(=O)(=O)c1ccc([C@@H](O)[C@@H](COC(=O)CN)NC(=O)C(Cl)Cl)cc1	-27.9	-23.7	inactive	–	–	inactive	–	–	–	inactive	inactive	inactive	–	–	–	–	–
CC(C)OC(=O)Nc1ccc2nc(-c3cscn3)[nH]c2c1	1.15	-9.28	inactive	–	inactive	inactive	inactive	–	inactive	inactive	inactive	inactive	inactive	–	–	–	–
CC(C)(C)CC(C)(C)c1ccc(OCCO)cc1	-21	-13.8	inactive	–	inactive	inactive	inactive	inactive	inactive	inactive	inactive	inactive	inactive	–	–	–	–
O=C(O)CCC/C=C\C[C@@H]1[C@@H](/C=C/[C@@H](O)COc2cccc(Cl)c2)[C@H](O)C[C@@H]1O	11.9	-6.6	inactive	–	inactive	inactive	inactive	inactive	inactive	inactive	inactive	inactive	inactive	–	–	–	–
Cc1cc(C)c(NC(=O)C[C@H](CC(=O)O)c2cccc3ccccc23)c(C(=O)N2CCC3(CCCC3)CC2)c1	4.74	-1.81	inactive	–	inactive	inactive	inactive	inactive	inactive	inactive	inactive	inactive	inactive	–	–	–	–
O=C(O)CCC/C=C\C[C@@H]1[C@@H](/C=C/[C@@H](O)COc2cccc(C(F)(F)F)c2)[C@H](O)C[C@@H]1O	-5.12	-7.34	inactive	–	inactive	inactive	inactive	inactive	inactive	inactive	–	inactive	inactive	–	–	–	–
CCCCCCCCCCCCCCCCCC[N+](C)(C)CCC[Si](OC)(OC)OC	12.9	–	inactive	inactive	inactive	inactive	inactive	inactive	inactive	inactive	inactive	inactive	inactive	–	–	–	–
N=C(N)c1ccc(/C=C/c2ccc(C(=N)N)cc2O)cc1	–	–	–	3.98 µM (active)	10 µM (active)	12.6 µM (active)	10 µM (active)	3.98 µM (active)	10 µM (active)	1.41 µM (active)	5.36 µM (active)	–	6.01 µM (active)	8.91 µM (active)	10 µM (active)	–	–
C[C@@](Cc1ccc(O)c(O)c1)(NN)C(=O)O	-19.2	-6.85	inactive	–	–	–	inactive	inactive	inactive	inactive	inactive	inactive	inactive	–	–	–	–
CO/N=C(/C(=O)N[C@@H]1C(=O)N2C(C(=O)O)=C(COC(N)=O)CS[C@H]12)c1ccco1	6.01	2.26	inactive	–	inactive	inactive	inactive	inactive	inactive	inactive	inactive	inactive	inactive	–	–	–	–
O=C(O)CC/C=C\CC[C@@H]1[C@@H](N2CCCCC2)[C@@H](O)C[C@@H]1OCc1ccc(-c2ccccc2)cc1	6.82	1.98	inactive	–	inactive	inactive	inactive	inactive	inactive	–	inactive	inactive	inactive	–	–	–	–
O=[N+]([O-])c1c(Cl)cccc1-c1c[nH]cc1Cl	-12.9	-18.4	inactive	–	inactive	inactive	inactive	inactive	inactive	inactive	inactive	inactive	inactive	–	–	–	–
